The record followed here is ChEMBL document CHEMBL1961873, “Compounds: GSK PKIS; Assays: Nanosyn kinase panel” (2012).

Molecules are shown by their SMILES. Values joined by “and” are separate entries in the source; they are usually repeats but may differ in a detail not shown here. Identical values can stand only once.

For orientation: inhibition means the change of the read-out against control, counted positive when it falls.

The target in test [1] is Serine/threonine-protein kinase 26 (Homo sapiens) (UniProt Q9P289). The following applies: at 1 µM.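 Note: mean inhibition of MST4 kinase activity, reported from the GSK PKIS inhibitor-set screening panel.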
Serine/threonine-protein kinase 26 (Homo sapiens), sequence (Q9P289 2-416 limits assumed): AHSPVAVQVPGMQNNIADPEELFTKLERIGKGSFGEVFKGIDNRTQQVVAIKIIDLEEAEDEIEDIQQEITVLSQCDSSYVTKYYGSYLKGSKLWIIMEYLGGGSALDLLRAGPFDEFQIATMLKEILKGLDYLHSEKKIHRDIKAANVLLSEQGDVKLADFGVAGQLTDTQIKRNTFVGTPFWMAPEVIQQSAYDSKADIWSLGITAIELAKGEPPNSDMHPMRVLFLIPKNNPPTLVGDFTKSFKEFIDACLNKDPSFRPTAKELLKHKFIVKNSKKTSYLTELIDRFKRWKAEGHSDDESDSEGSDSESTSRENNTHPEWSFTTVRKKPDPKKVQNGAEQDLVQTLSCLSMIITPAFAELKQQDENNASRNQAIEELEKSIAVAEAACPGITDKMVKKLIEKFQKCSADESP
The target in test [2] is Serine/threonine-protein kinase PAK 1 (Homo sapiens) (UniProt Q13153). The settings on record: at 0.1 µM.
Serine/threonine-protein kinase PAK 1 (Homo sapiens), sequence (Q13153 whole entry): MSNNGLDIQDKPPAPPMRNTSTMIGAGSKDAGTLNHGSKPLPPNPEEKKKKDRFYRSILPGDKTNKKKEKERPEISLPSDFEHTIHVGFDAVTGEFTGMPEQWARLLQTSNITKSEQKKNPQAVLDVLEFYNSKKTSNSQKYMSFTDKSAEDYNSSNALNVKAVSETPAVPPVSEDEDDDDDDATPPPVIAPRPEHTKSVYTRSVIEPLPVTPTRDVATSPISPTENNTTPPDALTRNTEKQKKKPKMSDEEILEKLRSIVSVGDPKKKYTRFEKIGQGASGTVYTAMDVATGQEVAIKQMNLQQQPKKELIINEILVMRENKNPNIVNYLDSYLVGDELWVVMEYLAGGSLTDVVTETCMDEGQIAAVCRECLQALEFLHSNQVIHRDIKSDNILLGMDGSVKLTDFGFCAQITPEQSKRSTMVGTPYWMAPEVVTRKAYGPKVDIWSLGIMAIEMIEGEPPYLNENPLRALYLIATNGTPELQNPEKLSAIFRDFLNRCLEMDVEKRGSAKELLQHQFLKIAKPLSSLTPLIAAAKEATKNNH
For test [3] the target is unchanged. The settings on record: at 1 µM.
Test [4] deals with Serine/threonine-protein kinase PAK 2 (Homo sapiens) (UniProt Q13177). The settings on record: at 0.1 µM.
Serine/threonine-protein kinase PAK 2 (Homo sapiens), sequence (Q13177 whole entry): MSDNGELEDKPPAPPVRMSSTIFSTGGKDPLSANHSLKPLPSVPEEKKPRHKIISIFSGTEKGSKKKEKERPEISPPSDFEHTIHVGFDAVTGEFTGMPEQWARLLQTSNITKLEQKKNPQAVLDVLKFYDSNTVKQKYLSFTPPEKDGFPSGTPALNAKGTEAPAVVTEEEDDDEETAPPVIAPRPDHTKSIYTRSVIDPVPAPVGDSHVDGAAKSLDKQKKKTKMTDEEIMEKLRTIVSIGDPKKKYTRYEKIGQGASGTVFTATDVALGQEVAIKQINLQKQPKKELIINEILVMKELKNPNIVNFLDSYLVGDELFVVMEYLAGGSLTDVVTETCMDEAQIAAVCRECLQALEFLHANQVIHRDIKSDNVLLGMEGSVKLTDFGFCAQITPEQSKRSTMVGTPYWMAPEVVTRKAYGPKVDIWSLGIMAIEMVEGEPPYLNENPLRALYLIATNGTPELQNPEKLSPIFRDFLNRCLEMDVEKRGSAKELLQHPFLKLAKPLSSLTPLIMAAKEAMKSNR
Test [5] shares this target. The following applies: at 1 µM.
Test [6] addresses Serine/threonine-protein kinase PAK 3 (Homo sapiens) (UniProt O75914). The settings on record: at 0.1 µM.
The target is the same in test [7]. The following applies: at 1 µM.
The target of test [8] is Serine/threonine-protein kinase PAK 5 (Homo sapiens) (UniProt Q9P286). The following applies: at 0.1 µM.
Serine/threonine-protein kinase PAK 5 (Homo sapiens), sequence (Q9P286 whole entry, looked up): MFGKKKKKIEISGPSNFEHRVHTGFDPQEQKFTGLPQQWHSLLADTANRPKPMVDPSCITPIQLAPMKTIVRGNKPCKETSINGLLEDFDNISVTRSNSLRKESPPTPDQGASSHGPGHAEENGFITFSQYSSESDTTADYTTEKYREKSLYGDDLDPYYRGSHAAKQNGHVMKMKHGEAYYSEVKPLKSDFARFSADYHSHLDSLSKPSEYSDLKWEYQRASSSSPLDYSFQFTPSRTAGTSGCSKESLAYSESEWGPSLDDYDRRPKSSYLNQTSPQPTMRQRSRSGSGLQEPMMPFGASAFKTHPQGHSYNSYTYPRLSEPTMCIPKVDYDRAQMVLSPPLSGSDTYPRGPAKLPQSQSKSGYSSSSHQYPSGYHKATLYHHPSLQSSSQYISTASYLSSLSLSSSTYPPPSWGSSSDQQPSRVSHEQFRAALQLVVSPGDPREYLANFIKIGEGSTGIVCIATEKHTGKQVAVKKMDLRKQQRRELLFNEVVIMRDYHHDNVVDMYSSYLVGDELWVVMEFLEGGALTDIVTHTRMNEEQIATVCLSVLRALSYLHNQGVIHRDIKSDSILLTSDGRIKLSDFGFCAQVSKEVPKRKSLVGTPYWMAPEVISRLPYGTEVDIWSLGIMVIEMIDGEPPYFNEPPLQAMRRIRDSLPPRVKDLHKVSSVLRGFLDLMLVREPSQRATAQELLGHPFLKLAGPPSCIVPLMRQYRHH
Test [9] shares this target. The settings on record: at 1 µM.
In test [10] the target is Serine/threonine-protein kinase PAK 6 (Homo sapiens) (UniProt Q9NQU5). The settings on record: at 0.1 µM.
Serine/threonine-protein kinase PAK 6 (Homo sapiens), sequence (Q9NQU5 whole entry, looked up): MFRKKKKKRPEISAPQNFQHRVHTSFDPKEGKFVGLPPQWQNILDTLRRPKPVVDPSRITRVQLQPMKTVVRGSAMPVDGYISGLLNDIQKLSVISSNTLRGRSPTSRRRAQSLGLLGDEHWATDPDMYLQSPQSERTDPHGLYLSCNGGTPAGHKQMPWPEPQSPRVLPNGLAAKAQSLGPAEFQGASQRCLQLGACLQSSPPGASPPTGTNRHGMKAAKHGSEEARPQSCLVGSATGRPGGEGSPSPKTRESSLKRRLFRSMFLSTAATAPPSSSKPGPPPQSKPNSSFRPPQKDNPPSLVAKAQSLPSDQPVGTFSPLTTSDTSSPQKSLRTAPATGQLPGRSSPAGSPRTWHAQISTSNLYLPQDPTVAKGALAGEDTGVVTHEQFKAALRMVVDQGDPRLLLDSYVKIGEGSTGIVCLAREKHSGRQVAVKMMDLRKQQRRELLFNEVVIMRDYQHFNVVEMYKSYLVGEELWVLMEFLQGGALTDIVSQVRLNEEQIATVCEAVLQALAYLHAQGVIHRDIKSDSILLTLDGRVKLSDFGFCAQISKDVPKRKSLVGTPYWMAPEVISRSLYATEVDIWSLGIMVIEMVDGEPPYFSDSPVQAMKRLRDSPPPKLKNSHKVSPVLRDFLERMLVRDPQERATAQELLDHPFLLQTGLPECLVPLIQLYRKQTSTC
The target is the same in test [11]. The following applies: at 1 µM.
In test [12] the test system is Tyrosine-protein kinase ABL1 (Homo sapiens), P00519 [E255K]. The following applies: at 0.1 µM.
The test system is the same in test [13]. The settings on record: at 1 µM.
The test system of test [14] is Tyrosine-protein kinase ABL1 (Homo sapiens), P00519 [H396P]. The following applies: at 0.1 µM.
For test [15] the test system is unchanged. The settings on record: at 1 µM.
Test [16] concerns Tyrosine-protein kinase ABL1 (Homo sapiens), P00519 [M351T]. The settings on record: at 0.1 µM.
Test [17] shares this test system. The following applies: at 1 µM.
Test [18] relates to Tyrosine-protein kinase ABL1 (Homo sapiens), P00519 [Q252H]. The settings on record: at 0.1 µM.
Test [19] has the same test system. The settings on record: at 1 µM.
For test [20], the system named is Tyrosine-protein kinase ABL1 (Homo sapiens), P00519 [T315I]. The following applies: at 0.1 µM.

Serine/threonine-protein kinase PAK 3 (Homo sapiens), sequence (O75914 whole entry, looked up): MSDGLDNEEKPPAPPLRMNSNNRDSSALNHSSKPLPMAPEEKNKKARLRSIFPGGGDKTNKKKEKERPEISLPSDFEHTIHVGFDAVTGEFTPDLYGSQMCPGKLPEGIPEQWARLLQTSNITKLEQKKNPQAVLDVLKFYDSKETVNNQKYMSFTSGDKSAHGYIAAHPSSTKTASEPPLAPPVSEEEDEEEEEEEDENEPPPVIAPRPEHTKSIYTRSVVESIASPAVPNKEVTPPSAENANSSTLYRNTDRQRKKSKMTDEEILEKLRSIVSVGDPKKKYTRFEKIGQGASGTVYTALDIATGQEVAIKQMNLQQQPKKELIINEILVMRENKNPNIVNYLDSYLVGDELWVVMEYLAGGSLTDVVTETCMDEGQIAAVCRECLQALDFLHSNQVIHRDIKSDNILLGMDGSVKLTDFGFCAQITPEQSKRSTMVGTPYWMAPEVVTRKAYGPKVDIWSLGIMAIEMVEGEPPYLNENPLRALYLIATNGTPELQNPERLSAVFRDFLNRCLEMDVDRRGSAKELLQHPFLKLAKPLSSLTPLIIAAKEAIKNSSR

Take `O=C(O[C@H]1CN[C@H](C#Cc2cc3ncnc(Nc4ccc5c(ccn5Cc5cc(F)ccc5F)c4)c3s2)C1)N1CCOCC1`: the inhibition in test [1] was 0.81%; in test [2], 9.36%; in test [3] it was 8.97%; in test [4], 2.13%; in [5], 2.48%; in test [6] it was 5.02%. Further, the inhibition in [7] was 5.53%; in test [8], -0.09%; in test [9] it was -5.06%; in test [10], -1.93%; in test [11] it was -0.57%; in test [12], 1.52%. In addition, the inhibition in test [13] came out at 3.53%; in test [14], 4.04%; in test [15], 8.92%; in [16], 1.92%; in test [17], 3.98%; in test [18], 3.74%. Besides, the results for the inhibition in [19] and in [20] were 3.88% and 3.97%, respectively.

With `O=C(O[C@H]1CN[C@H](C#Cc2cc3ncnc(Nc4ccc5c(cnn5Cc5ccccc5)c4)c3s2)C1)N1CCOCC1`, the inhibition in test [1] is 2.02%; in test [2] it was 2.28%; in test [3], 0.73%; in [4], -1.9%; in test [5], -1.35%; in test [6] it was -0.09%. Also, the inhibition in test [7] is 0.69%; in test [8] it was -0.12%; in test [9], -1.71%; in test [10] it was 3.43%; in [11], 0.8%; in test [12] it was 0.73%. For the same compound, the inhibition in [13] is 0.29%; in test [14], -0.26%; in test [15], 1.3%; in [16] it was 2.14%; in test [17], -0.2%; in [18] it was 0.53%. Moreover, the inhibition in test [19] is 0.83%; in test [20], -1.97%.

Take `c1cnn2ncc(-c3ccnc(NCCCN4CCOCC4)n3)c2c1`: the inhibition in test [1] was -2.39%; in test [2], 6.37%; in [3], 4.03%; in [4] it was 1.39%; in test [5], 0.34%; in test [6] it was 3.11%. The inhibition is 3.78% in test [7]; 2.65% in test [8]; 1.01% in test [9]; -0.41% in test [10]; -5.92% in [11]; 1.77% in [12]. For the same compound, the inhibition turned out to be 1.98% in test [13]; 3.45% in test [14]; 3.75% in [15]; 1.48% in [16]; 0.71% in [17]; 3.41% in [18]. Moreover, the inhibition in test [19] is 2.1%; in test [20], 2.37%.

As for `COc1ccc(-c2nn3ncccc3c2-c2ccnc(Nc3ccc(F)c(F)c3)n2)cc1`, the inhibition in test [1] stood at 0.76%; in [2], 3.1%; in test [3], 5.49%; in [4], 1.93%; in test [5], 0.93%; in test [6], 2.36%. Besides, the inhibition in test [7] was 5.12%; in test [8] it was 3.31%; in test [9], 0.77%; in [10], 5.78%; in [11] it was -1.89%; in [12], 3.61%. Moreover, the inhibition in test [13] came to 10.3%; in test [14], 4.57%; in test [15], 22.8%; in test [16], 17%; in test [17] it was 58.1%; in test [18], 12.2%. The inhibition came out at 47.4% in test [19] and 5.18% in test [20].

Turning to `Fc1cccc(COc2ccc(Nc3ncncc3C#Cc3ccccc3)cc2Cl)c1`, the inhibition in test [1] was 0.47%; in test [2], 4.22%; in test [3], 6.2%; in [4], 1.86%; in test [5], 2.71%; in test [6], 4.76%. For the same compound, the inhibition in test [7] was 5.44%; in test [8] it was 1.61%; in test [9], 0.61%; in [10] it was 1.93%; in test [11], -8.4%; in test [12] it was 3.27%. Besides, the inhibition worked out at 5.06% in test [13]; 3.58% in test [14]; 4.02% in test [15]; 0.94% in [16]; 5.32% in test [17]; 4.91% in [18]. Also, the inhibition came to 3.96% in test [19] and 4.11% in test [20].

For the compound `COc1ccc2ncn(-c3cc(O[C@H](C)c4ccccc4C(F)(F)F)c(C(N)=O)s3)c2c1`, the inhibition is 13.1% in test [1]; -0.34% in test [2]; 2.49% in test [3]; -1.58% in test [4]; -0.3% in [5]; -2.52% in test [6]. Also, the inhibition in test [7] is 0.02%; in test [8], -6.5%; in test [9] it was -1.3%; in test [10], -7.06%; in test [11], -8.65%; in [12], -0.4%. Also, the inhibition in test [13] was -1.92%; in test [14], -0.02%; in test [15] it was 2.03%; in test [16], 0.8%; in test [17], 1.91%; in test [18] it was -0.3%. In addition, the inhibition is 2.05% in [19] and 0.03% in [20].

Consider `COc1ccc(Nc2ncc(-c3ccccc3)o2)cc1OC`, for which the inhibition was -5.3% in [1]; 0.24% in [2]; 1.35% in test [3]; 0.18% in test [4]; 0.91% in test [5]; -0.05% in test [6]. Moreover, the inhibition in [7] is 0.75%; in test [8] it was -8.21%; in test [9] it was -5.61%; in test [10] it was 8.32%; in test [11], -2.99%; in [12], 4.59%. In addition, the inhibition in [13] turned out to be 32.7%; in [14], 10.7%; in test [15], 53.6%; in [16], 10.2%; in test [17], 56.2%; in test [18], 7.95%. Further, the inhibition in test [19] is 44.7%; in test [20], 1.08%.

On to `Nc1nonc1-c1nc2cnccc2n1C1CC1`, for which the inhibition in test [1] is -0.64% and -0.44%; in [2] it was 6.95% and 4.45%; in test [3] it was 7.1% and 6.44%; in test [4], 3.23% and 1.09%; in test [5], 2.18% and 0.82%; in [6], 4.18% and 2.78%. Further, the inhibition in test [7] was 5.29% and 3.12%; in test [8], 0.47% and 4.24%; in test [9], 1.66% and 0.23%; in [10] it was 7.48% and 3.54%; in test [11], 7.32% and -5.94%; in [12], 2.67% and 0.93%. The inhibition is 3.5% and 4.4% in [13]; 2.21% and 2.04% in test [14]; 0.55% and 1.2% in test [15]; 0.52% and -0.88% in test [16]; -0.96% and 2.63% in test [17]; 4.06% and 0.83% in [18]. The inhibition in [19] is 3.65% and 2.84%; in test [20] it was 2.85% and 1.97%.

As to `CCCNc1cccc(-n2ncc3c(N/N=C/c4ccncc4)ncnc32)c1`, the inhibition in [1] was -1.3%; in [2], -0.99%; in test [3], -0.69%; in [4], 0.12%; in [5], -0.31%; in test [6] it was 1.59%. In addition, the inhibition in test [7] was 1.61%; in [8], 8.4%; in test [9], 5.05%; in test [10], 16.9%; in test [11], 2.09%; in [12], 27.1%. Further, the inhibition was found to be 77.2% in test [13]; 37.5% in test [14]; 86% in [15]; 36.8% in test [16]; 85.8% in [17]; 35.7% in test [18]. Moreover, the inhibition in test [19] worked out at 83.8%; in test [20], 37.5%.

For `CCN1CCC(C(=O)Nc2n[nH]c3nnc(-c4cccc(F)c4F)cc23)CC1`, the inhibition is 0.11% in test [1]; -3.4% in test [2]; -3.06% in test [3]; -1.1% in [4]; -2.04% in test [5]; -0.81% in test [6]. The inhibition in test [7] was -0.69%; in [8], 0%; in test [9], 1.08%; in test [10] it was -5.45%; in test [11] it was -6.98%; in test [12] it was -0.54%. The inhibition in test [13] is 0.15%; in [14], 0.08%; in test [15] it was -0.56%; in test [16], -0.54%; in test [17] it was -0.16%; in [18], -1.28%. Further, the values for the inhibition in test [19] and in test [20] were -1.04% and 0.53%, respectively.

On to `COc1cccc(Nc2nccc(-c3cnn4ncccc34)n2)c1`, for which the inhibition in test [1] came to 3.21%; in test [2] it was 2.05%; in [3], 2.16%; in test [4], 1%; in [5], 2.62%; in test [6] it was 1.1%. The inhibition in test [7] turned out to be 1.63%; in [8], 8.25%; in test [9], 5.51%; in test [10], 1.43%; in test [11], 5.36%; in test [12], 5.54%. Further, the inhibition in test [13] was 23.1%; in [14], 8.68%; in test [15] it was 41.2%; in [16], 8.35%; in test [17], 45%; in test [18], 9.38%. The values for the inhibition in test [19] and in test [20] were 46.5% and 3.94%, respectively.

Turning to `CC(C)c1ccc(-c2cc(-c3c[nH]nc3-c3ccccn3)ccn2)cc1`, the inhibition in [1] was 3.31%; in test [2], 1.09%; in [3], -1.39%; in [4], 0.93%; in [5], -0.21%; in [6], -0.3%. Besides, the inhibition in test [7] is 0.21%; in test [8] it was -1.29%; in test [9], -0.36%; in test [10], 2.8%; in [11], -0.86%; in test [12] it was 2.44%. Further, the inhibition came out at 17.2% in [13]; 7.55% in test [14]; 40.1% in test [15]; 5.28% in test [16]; 38.5% in test [17]; 3.86% in test [18]. For the same compound, the inhibition came out at 21.4% in test [19] and 1.9% in test [20].

Consider `CS(=O)(=O)CCNCc1ccc(-c2ccc3ncnc(Nc4ccc(OCc5cccc(C(F)(F)F)c5)cc4)c3c2)o1`, for which the inhibition in test [1] is 0.42%; in test [2] it was 8.38%; in [3], 7.33%; in test [4], 1.38%; in [5] it was 3.12%; in test [6], 5.6%. For the same compound, the inhibition was 9.88% in [7]; 4.72% in [8]; 5.29% in test [9]; -8.96% in test [10]; -8.87% in test [11]; 0.33% in [12]. In addition, the inhibition in [13] is 2.52%; in test [14] it was 3.55%; in [15] it was 4.29%; in test [16], -0.21%; in test [17], 1.37%; in [18] it was 3.36%. Moreover, the inhibition amounted to 4.5% in test [19] and 1.82% in test [20].
